Compounds without any hit were thinned out: in the full panel of roughly 79,000, 15% have a hit. The source made the active and inactive calls. No stated cut-off is given here; in the data, active means growth inhibition above about 70%; inactive means the rest.
Legend:
[1] = NCI Yeast Anticancer Drug Screen. Data for the rad50 strain (AID 155);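 further: 0% = growth of vehicle-only cultures of the same strain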; details: S. cerevisiae rad50 strain growth inhibition, stronger effect = higher value
Procedure, shortened: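 Genetically altered yeast (DNA repair pathway); compound treatment; growth inhibition vs vehicle ctrl.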

[2] = NCI Yeast Anticancer Drug Screen. Data for the mec2-1 strain (AID 157); details: S. cerevisiae mec2-1 strain, stronger effect = higher value
Procedure, shortened: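 Yeast mec2-1 mutant treated with compound. Readout: growth inhibition vs vehicle controls.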

[3] = NCI Yeast Anticancer Drug Screen. Data for the sgs1 mgt1 strain (AID 161);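 further: 0% = growth of cultures given vehicle only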; details: S. cerevisiae sgs1 mgt1 strain, stronger effect = higher value
Procedure, shortened: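 Mutant yeast exposed to compound; growth scored against vehicle-only wells.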

[4] = NCI Yeast Anticancer Drug Screen. Data for the cln2 rad14 strain (AID 165);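 further: 0% = growth equal to vehicle treated cultures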; details: S. cerevisiae cln2 rad14 strain, stronger effect = higher value
Procedure, shortened: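 cln2 rad14 yeast strain; compound exposure; growth inhibition read vs vehicle controls.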

[5] = NCI Yeast Anticancer Drug Screen. Data for the bub3 strain (AID 167); details: S. cerevisiae bub3 mutant strain, stronger effect = higher value
Procedure, shortened: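 Yeast carrying a defined mutation is treated with each compound, and growth is compared with that of vehicle-exposed cells to give inhibition.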

[6] = NCI Yeast Anticancer Drug Screen. Data for the mlh1 rad18 strain (AID 175); details: S. cerevisiae mlh1 rad18 strain growth inhibition, stronger effect = higher value
Procedure, shortened: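 Yeast w/ defined DNA-repair lesions; compound exposure; growth vs vehicle controls → % inhibition.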

[7] = at 5.0 µM (retest, dose inferred, filed as 0.5)
[8] = at 50.0 µM (retest, dose inferred, filed as 5.0)

Measured: growth inhibition

Nc1ncc2ccccc2c1-c1ccc(NC(=O)CCCl)cc1
inactive: [1]; [7] -1% | [1]; [8] 36% | [2]; [7] -3% | [2]; [8] 40% | [2]; at 50.0 µM 14.8% | [3]; [7] -2% | [3]; [8] 39% | [3]; at 50.0 µM 31.6% | [4]; [7] -1% | [4]; [8] 23% | [4]; at 50.0 µM -4.85% | [5]; [7] 6% | [5]; [8] 59% | [5]; at 50.0 µM 21.6% | [6]; [7] -2% | [6]; [8] 55% | [6]; at 50.0 µM 45%
active: [1]; at 50.0 µM 70%

CCCCCC(C)C1=NC(C)(C)CC(C)O1 (configuration not stated)
inactive: [1]; [7] -153% | [1]; [8] -154% | [1]; at 50.0 µM 5.85% | [2]; [7] -51% | [2]; [8] -57% | [2]; at 50.0 µM -3.85% | [3]; [7] -64% | [3]; [8] -68% | [3]; at 50.0 µM -0.45% | [4]; [7] -62% | [4]; [8] -64% | [4]; at 50.0 µM 32.4% | [5]; [7] -73% | [5]; [8] -81% | [5]; at 50.0 µM -3.2% | [6]; [7] -139% | [6]; [8] -116% | [6]; at 50.0 µM 12.1%

COc1ccc(C2c3cc4c(cc3OC(O)(CO)C2C(=O)O)OCO4)cc1 (configuration not stated) (tested in a mixture with another compound)
inactive: [1]; [7] -6% | [1]; at 50.0 µM 53.5% | [2]; [7] -11% | [3]; [7] -6% | [3]; [8] 40% | [3]; at 50.0 µM 27.8% | [4]; [7] -6% | [4]; at 50.0 µM 37% | [5]; [7] -18% | [6]; [7] -8%
active: [1]; [8] 86% | [2]; [8] 75% | [2]; at 50.0 µM 81.3% | [4]; [8] 90% | [5]; [8] 95% | [5]; at 50.0 µM 87% | [6]; [8] 89% | [6]; at 50.0 µM 81.8%

O=[N+]([O-])c1c(Br)ncn1Cc1ccccc1
active: [1]; [8] 92% | [2]; [8] 98% | [3]; [8] 90% | [4]; [8] 99% | [5]; [8] 99% | [6]; [8] 94%
inactive: [1]; [7] 26% | [1]; at 50.0 µM 68.8% | [2]; [7] 22% | [2]; at 50.0 µM 8.25% | [3]; [7] 14% | [3]; at 50.0 µM 22.4% | [4]; [7] 21% | [4]; at 50.0 µM 7.5% | [5]; [7] 35% | [5]; at 50.0 µM -4.85% | [6]; [7] 49% | [6]; at 50.0 µM 38.4%

CCCCCCCCc1ccc2c3ccccc3c3ccccc3c2c1
active: [1]; at 50.0 µM 76.8%
inactive: [1]; [7] -9% | [1]; [8] -12% | [2]; [7] -19% | [2]; [8] -5% | [2]; at 50.0 µM 60.4% | [3]; [7] -19% | [3]; [8] -3% | [3]; at 50.0 µM 65.8% | [4]; [7] -1% | [4]; [8] -12% | [4]; at 50.0 µM 3.05% | [5]; [7] -1% | [5]; [8] -10% | [5]; at 50.0 µM 8.65% | [6]; [7] 23% | [6]; [8] 6% | [6]; at 50.0 µM 58.9%

C#CC(O)c1ccc(Cl)cc1Cl (configuration not stated)
active: [1]; [8] 96% | [1]; at 50.0 µM 99% | [2]; [8] 95% | [2]; at 50.0 µM 99.5% | [3]; [8] 92% | [3]; at 50.0 µM 95.3% | [4]; [8] 94% | [4]; at 50.0 µM 99.2% | [5]; [8] 96% | [5]; at 50.0 µM 99% | [6]; [8] 98% | [6]; at 50.0 µM 99.1%
inactive: [1]; [7] 9% | [2]; [7] -2% | [3]; [7] 0% | [4]; [7] -1% | [5]; [7] 5% | [6]; [7] 6%

Cc1ccc(C)c(C(=O)/C=C/C(=O)O)c1
active: [1]; [8] 100% | [2]; [8] 99% | [2]; at 50.0 µM 70.7% | [3]; [8] 100% | [4]; [8] 99% | [5]; [8] 98% | [6]; [8] 98%
inactive: [1]; [7] 29% | [1]; at 50.0 µM 52.5% | [2]; [7] 22% | [3]; [7] 32% | [3]; at 50.0 µM 61.5% | [4]; [7] 15% | [4]; at 50.0 µM 40.6% | [5]; [7] 27% | [5]; at 50.0 µM 64.1% | [6]; [7] 42% | [6]; at 50.0 µM 65.1%

CC(C)(C)c1ccc(C(=O)C[n+]2ccc(Cl)c3ccc(Cl)cc32)cc1
inactive: [1]; [7] 0% | [2]; [7] 1% | [3]; [7] 0% | [3]; at 50.0 µM 62.9% | [4]; [7] -2% | [4]; at 50.0 µM 53.5% | [5]; [7] 2% | [5]; at 50.0 µM -1.75% | [6]; [7] 1%
active: [1]; [8] 98% | [1]; at 50.0 µM 99% | [2]; [8] 99% | [2]; at 50.0 µM 99.3% | [3]; [8] 99% | [4]; [8] 97% | [5]; [8] 98% | [6]; [8] 99% | [6]; at 50.0 µM 99.2%

CN(C)C(=S)/N=c1\ss/c(=N\S(=O)(=O)c2ccccc2)n1-c1ccccc1
inactive: [1]; [7] 0% | [1]; [8] 0% | [1]; at 50.0 µM 37.6% | [2]; [7] -5% | [2]; [8] -13% | [2]; at 50.0 µM 51.9% | [3]; [7] -2% | [3]; [8] 26% | [3]; at 50.0 µM 64.9% | [4]; [7] -10% | [4]; [8] -21% | [4]; at 50.0 µM 9.6% | [5]; [7] -52% | [5]; [8] -2% | [5]; at 50.0 µM 29.1% | [6]; [7] -1% | [6]; [8] 15% | [6]; at 50.0 µM 59.7%

From PubChem BioAssay (NCI)
